Results from PubChem BioAssay (EPA / NIEHS).
The source made the active and inactive calls. The calls were made as follows: active = hit-call score of the fitted dose curve at least 0.9, where 1 is the maximum; inactive = score below 0.9.

Tests used:
Details in all cases: mRNA level, 48 h; actives raise or lower the signal
[1] = read-out: Tumor necrosis factor receptor superfamily member 6 (Homo sapiens) (UniProt P25445); assay: LTEA_HepaRG_FAS: Life Technologies and Expression Analysis (LTEA) Assay for Fas cell surface death receptor (FAS) using HepaRG (AID 2283447)
Procedure, shortened: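 Differentiated human HepaRG cells, pre-cultured 48 h, were exposed in duplicate for 48 h to 8-point half-log concentrations (top 100 uM, 0.5% DMSO) in serum-free induction medium; FAS mRNA measured by qRT-PCR, normalized to ACTB/GAPDH/POLR2A, bidirectional fit versus DMSO.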

[2] = read-out: Cyclin Dependent Kinase Inhibitor 1A (CDKN1A), CDKN1A (gene 1026); assay: LTEA_HepaRG_CDKN1A: Life Technologies and Expression Analysis (LTEA) Assay for Cyclin Dependent Kinase Inhibitor 1A (CDKN1A) using HepaRG (AID 2283450)
Procedure, shortened: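 Cryopreserved HepaRG cells were plated and cultured 48 h, then switched to serum-free induction medium. Chemicals (eight half-log concentrations, top 100 uM, 0.5% DMSO) were applied for 48 h. Lysates underwent qRT-PCR for CDKN1A with housekeeping normalization.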

[3] = read-out: Cyclin D1 (CCND1), CCND1 (gene 595); assay: LTEA_HepaRG_CCND1: Life Technologies and Expression Analysis (LTEA) Assay for Cyclin D1 (CCND1) using HepaRG (AID 2283451);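 as to AC50: TaqMan qRT-PCR transcript level normalised to ACTB GAPDH and POLR2A housekeeping genes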
Procedure, shortened: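 Human liver HepaRG line; 48 h dosing, 8 conc. ≤100 uM, 0.5% DMSO; TaqMan qRT-PCR mRNA, 3 housekeeping genes; bidirectional curve fit vs DMSO.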

[4] = read-out: catalase (CAT), CAT (gene 847); assay: LTEA_HepaRG_CAT: Life Technologies and Expression Analysis (LTEA) Assay for catalase (CAT) using HepaRG (AID 2283452);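 as to AC50: TaqMan qRT-PCR signal normalized to ACTB GAPDH and POLR2A housekeeping genes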
Procedure, shortened: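 Differentiated HepaRG cells in serum-free induction medium were dosed 48 h in duplicate, eight half-log concentrations from 100 uM in 0.5% DMSO. Transcript measured by TaqMan qRT-PCR, normalised to ACTB/GAPDH/POLR2A, fitted bidirectionally against DMSO.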

[5] = read-out: flavin-containing dimethylaniline monooxygenases 3 (FMO3), FMO3 (gene 2328); assay: LTEA_HepaRG_FMO3: Life Technologies and Expression Analysis (LTEA) Assay for flavin-containing dimethylaniline monooxygenases 3 (FMO3) using HepaRG (AID 2283453);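 as to AC50: FMO3 transcript by TaqMan qRT-PCR normalized to ACTB GAPDH and POLR2A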
Procedure, shortened: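 Eight-point concentration-response in serum-free HepaRG cultures (top 100 uM, 0.5% DMSO, 48 h). Read-out: FMO3 mRNA level normalized to three endogenous control genes, fitted bidirectionally versus vehicle.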

[6] = read-out: Cytochrome P450 (CYP1A1), CYP1A1 (gene 1543); assay: LTEA_HepaRG_CYP1A1: Life Technologies and Expression Analysis (LTEA) Assay for Cytochrome P450 (CYP1A1) using HepaRG (AID 2283454)
Procedure, shortened: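 Induction of CYP1A1 mRNA in a human hepatic cell line was measured 48 h after dosing, with 1 mM phenobarbital as induction positive control and 0.5% DMSO vehicle as baseline for bidirectional curve fitting.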

[7] = read-out: Forkhead box O1 (FOXO1), FOXO1 (gene 2308); assay: LTEA_HepaRG_FOXO1: Life Technologies and Expression Analysis (LTEA) Assay for Forkhead box O1 (FOXO1) using HepaRG (AID 2283456)
Procedure, shortened: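 Using one lot of HepaRG hepatic cells kept in 0.5% DMSO, the team applied test chemicals in duplicate, half-log dilutions from 100 uM, for 48 h. Expression, normalised to ACTB/GAPDH/POLR2A, was compared with vehicle in either direction.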

[8] = read-out: growth arrest and DNA damage 45 (GADD45A), GADD45A (gene 1647); assay: LTEA_HepaRG_GADD45A: Life Technologies and Expression Analysis (LTEA) Assay for growth arrest and DNA damage 45 (GADD45A) using HepaRG (AID 2283458)
Procedure, shortened: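 Eight-point concentration-response in HepaRG cells: 48 h chemical exposure, 0.5% DMSO vehicle, top dose 100 uM. Normalized qRT-PCR mRNA readout with bidirectional fitting relative to DMSO.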

[9] = read-out: Forkhead box O3 (FOXO3), FOXO3 (gene 2309); assay: LTEA_HepaRG_FOXO3: Life Technologies and Expression Analysis (LTEA) Assay for Forkhead box O3 (FOXO3) using HepaRG (AID 2283459)
Procedure, shortened: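 Gene-expression endpoint: FOXO3 transcript level by qRT-PCR in HepaRG cultures treated 48 h with chemicals up to 100 uM (half-log, 0.5% DMSO vehicle).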

[10] = read-out: ABC Transporter (ABCB1), ABCB1 (gene 5243); assay: LTEA_HepaRG_ABCB1: Life Technologies and Expression Analysis (LTEA) Assay for ABC Transporter (ABCB1) using HepaRG (AID 2283460)
Procedure, shortened: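 Human liver HepaRG line treated 48 h with up to 100 uM compound (eight half-log points, 0.5% DMSO); ABCB1 mRNA change fitted bidirectionally against DMSO controls.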

[11] = read-out: growth arrest and DNA damage 45 (GADD45B), GADD45B (gene 4616); assay: LTEA_HepaRG_GADD45B: Life Technologies and Expression Analysis (LTEA) Assay for growth arrest and DNA damage 45 (GADD45B) using HepaRG (AID 2283461)
Procedure, shortened: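 Values are bidirectional concentration-response fits against 0.5% DMSO controls. Underlying data: qRT-PCR mRNA levels in human HepaRG liver cells treated 48 h in serum-free induction medium, eight concentrations topping at 100 uM.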

[12] = read-out: ABC Transporter (ABCC3), ABCC3 (gene 8714); assay: LTEA_HepaRG_ABCC3: Life Technologies and Expression Analysis (LTEA) Assay for ABC Transporter (ABCC3) using HepaRG (AID 2283462)
Procedure, shortened: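 Differentiated HepaRG liver cells receive test chemicals at eight concentrations (max 100 uM) for 48 h. Expression of ABCC3 is quantified by qRT-PCR against ACTB, GAPDH and POLR2A, and activity is fitted in both directions against the DMSO control.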

[13] = read-out: ABC Transporter (ABCB11), ABCB11 (gene 8647); assay: LTEA_HepaRG_ABCB11: Life Technologies and Expression Analysis (LTEA) Assay for ABC Transporter (ABCB11) using HepaRG (AID 2283463)
Procedure, shortened: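 Using HepaRG cultures held in 0.5% DMSO, chemicals were tested at half-log dilutions from 100 uM for 48 h. Induction or suppression of ABCB11 mRNA, normalized to ACTB, GAPDH and POLR2A, was fitted bidirectionally against vehicle.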

[14] = read-out: ABC Transporter (ABCC2), ABCC2 (gene 1244); assay: LTEA_HepaRG_ABCC2: Life Technologies and Expression Analysis (LTEA) Assay for ABC Transporter (ABCC2) using HepaRG (AID 2283464)
Procedure, shortened: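 Gene expression of ABCC2 was determined by qRT-PCR in HepaRG cells exposed 48 h to chemicals (highest 100 uM, half-log dilutions). Activity was fitted in both directions relative to 0.5% DMSO vehicle.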

[15] = read-out: Broad substrate specificity ATP-binding cassette transporter ABCG2 (Homo sapiens) (UniProt Q9UNQ0); assay: LTEA_HepaRG_ABCG2: Life Technologies and Expression Analysis (LTEA) Assay for ABC Transporter (ABCG2) using HepaRG (AID 2283465)
Procedure, shortened: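 Gene expression of ABCG2 in HepaRG liver cells is quantified by qRT-PCR following 48 h exposure across an eight-point series topping at 100 uM. Values come from bidirectional fitting relative to DMSO vehicle.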

[16] = read-out: ATP-citrate lyase (ACLY), ACLY (gene 47); assay: LTEA_HepaRG_ACLY: Life Technologies and Expression Analysis (LTEA) Assay for ATP-citrate lyase (ACLY) using HepaRG (AID 2283466)
Procedure, shortened: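 ACLY expression changes in human HepaRG liver cells are quantified by qRT-PCR after 48 h exposure to test chemicals (maximum 100 uM, half-log steps). Values are fitted in both directions relative to 0.5% DMSO vehicle.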

[17] = read-out: CFLAR gene, CFLAR (gene 8837); assay: LTEA_HepaRG_CFLAR: Life Technologies and Expression Analysis (LTEA) Assay for CFLAR gene using HepaRG (AID 2283455)
Procedure, shortened: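 Gain- or loss-of-signal changes in CFLAR transcript were fitted bidirectionally relative to 0.5% DMSO. Cells (HepaRG, duplicate wells) were dosed for 48 h across eight half-log concentrations topping at 100 uM; quantitation by TaqMan qRT-PCR.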

[18] = read-out: Cyclin D2 (CCND2), CCND2 (gene 894); assay: LTEA_HepaRG_CCND2: Life Technologies and Expression Analysis (LTEA) Assay for Cyclin D2 (CCND2) using HepaRG (AID 2283449);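 also: CCND2 transcript measured by TaqMan qRT-PCR and normalised to three housekeeping genes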
Procedure, shortened: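 In this HepaRG study, an eight-point concentration series (max 100 uM, 0.5% DMSO) is applied for 48 h. CCND2 mRNA change is derived by qRT-PCR normalised to ACTB, GAPDH and POLR2A.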

Measured: AC50

Broad substrate specificity ATP-binding cassette transporter ABCG2 (Homo sapiens), sequence (Q9UNQ0 whole entry, looked up): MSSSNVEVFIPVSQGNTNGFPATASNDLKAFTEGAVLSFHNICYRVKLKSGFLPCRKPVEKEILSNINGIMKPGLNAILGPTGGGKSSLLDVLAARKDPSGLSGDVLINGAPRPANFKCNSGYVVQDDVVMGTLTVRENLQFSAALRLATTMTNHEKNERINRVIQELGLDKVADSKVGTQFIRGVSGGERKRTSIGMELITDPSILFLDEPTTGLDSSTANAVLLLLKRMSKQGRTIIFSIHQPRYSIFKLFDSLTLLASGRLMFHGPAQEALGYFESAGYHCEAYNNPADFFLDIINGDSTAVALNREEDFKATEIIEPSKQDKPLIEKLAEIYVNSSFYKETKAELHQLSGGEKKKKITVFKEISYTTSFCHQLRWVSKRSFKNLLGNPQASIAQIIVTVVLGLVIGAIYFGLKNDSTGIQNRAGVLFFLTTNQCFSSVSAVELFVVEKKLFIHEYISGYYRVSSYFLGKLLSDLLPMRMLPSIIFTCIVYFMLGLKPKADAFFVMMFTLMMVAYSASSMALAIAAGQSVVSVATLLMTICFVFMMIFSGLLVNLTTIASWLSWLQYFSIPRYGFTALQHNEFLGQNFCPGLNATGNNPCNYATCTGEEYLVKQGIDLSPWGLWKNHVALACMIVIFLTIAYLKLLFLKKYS

O=C(O)C(F)(F)C(F)(F)C(F)(F)C(F)(F)C(F)(F)C(F)(F)C(F)(F)C(F)(F)F
active: [1] 69.2 µM | [2] 79.9 µM | [3] 50 µM | [4] 85 µM | [5] 79.7 µM | [8] 74.6 µM | [9] 50 µM | [10] 75.3 µM | [11] 16.8 µM | [13] 90.4 µM | [14] 82.7 µM | [15] 50 µM
inactive: [6] | [7] | [12] | [16]

CC(c1ccc(O)cc1)(c1ccc(O)cc1)c1ccc(O)cc1
inactive: [8] | [12]
active: [1] 91.1 µM | [2] 50 µM | [3] 24.1 µM | [5] 74.5 µM | [6] 15.8 µM | [7] 73.5 µM | [9] 70.9 µM | [10] 72.9 µM | [11] 35.9 µM | [13] 20.8 µM | [14] 81 µM | [15] 33.8 µM | [16] 61.6 µM

CC(C)C(=O)OCC(C)(C)C(OC(=O)C(C)C)C(C)C (stereo not drawn)
not listed: [18]
inactive: all other assays above

Cc1cccc([N+](=O)[O-])c1
active: [6] 50 µM
not listed: [1] | [17]
inactive: all other assays above

O=C(NC(=O)c1cc(F)c(F)cc1Cl)Nc1cc(F)ccc1N1CCC(C(=O)O)CC1
active: [6] 25 µM | [10] 21 µM | [13] 2.05 µM
not listed: [4] | [17]
inactive: all other assays above

O=NN(c1ccccc1)c1ccccc1
active: [6] 25.9 µM | [8] 78.8 µM
not listed: [4]
inactive: all other assays above

CCCCCCCCCC[N+](C)(C)CCCCCCCCCC
active: [2] 88.2 µM | [3] 50 µM | [5] 79.4 µM | [6] 22.9 µM | [9] 76.7 µM | [11] 78.8 µM | [12] 79.8 µM | [13] 15.8 µM | [14] 94.2 µM | [15] 72.8 µM
inactive: [1] | [18] | [7] | [8] | [10] | [16]
